# Measurements as given in PubChem BioAssay.
# Calls of active or inactive are those of the source.
# How the values were obtained:
# [1] = test system: Plasmodium falciparum Sir2 (PF13_0152, Sir2A); test: pfSir2 binders on small-molecule microarrays, primary screen, biochemical, small-molecule microarray, 635 nm fluorescence (AID 1098); settings: small-molecule microarray binding, fluorescence 635 nm; higher = more signal;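 also: score merges spot fluorescence intensity with its signal-to-noise ratio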
# [2] = small-molecule microarray binders of probe aDKK1, primary screen, biochemical, biotinylated probe, 635/667 nm fluorescence (AID 1099); settings: higher = more signal;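 also: score merges 667nm spot fluorescence with signal to noise across triplicate slides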
# [3] = small-molecule microarray binders of probe aCHRDL2, primary screen, biochemical, biotinylated probe, 635/667 nm fluorescence (AID 1100); settings: higher = more signal
# [4] = splicing luciferase reporter signal modulators, primary screen, spliceosome inhibition project, cell-based, HEK293, splice +/- reporter (AID 1101); settings: luminescence, 24 h, higher = more signal, called active from +8 up or from −8 down;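 also: HEK293 cells carrying a splicing-competent luciferase reporter gene; test concentration not given here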
# [5] = target: Fibroblast growth factor 10 (Homo sapiens) (UniProt O15520); test: FGF10 binders on small-molecule microarrays, primary screen, biochemical, small-molecule microarray, 635 nm fluorescence (AID 1102); settings: FGF10 binding, fluorescence 635 nm, higher = more signal
# Fibroblast growth factor 10 (Homo sapiens), sequence (O15520 whole entry, looked up): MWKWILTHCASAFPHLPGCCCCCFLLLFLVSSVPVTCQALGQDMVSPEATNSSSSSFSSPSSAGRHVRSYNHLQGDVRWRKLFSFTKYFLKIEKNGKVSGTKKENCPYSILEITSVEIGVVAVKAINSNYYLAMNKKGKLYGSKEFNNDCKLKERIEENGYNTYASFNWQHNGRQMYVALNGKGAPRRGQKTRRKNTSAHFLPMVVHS
# [6] = test system: glycogen synthase kinase-3 (GSK3A per assay name; protocol says GSK3B); test: GSK3 binders on small-molecule microarrays, primary screen, biochemical, small-molecule microarray, 635 nm fluorescence, GSK3A (AID 1103); settings: small-molecule microarray binding, fluorescence 635 nm; higher = more signal; also: the record names both GSK3A and GSK3B
# [7] = target: Epidermal growth factor receptor (Homo sapiens) (UniProt P00533); test: EGFR binders on small-molecule microarrays, primary screen, biochemical, small-molecule microarray, 635 nm fluorescence (AID 1104); settings: EGFR binding, higher = more signal;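 also: score merges 667 nm emission intensity with spot signal to noise over triplicate slides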
# Epidermal growth factor receptor (Homo sapiens), sequence (P00533 whole entry, looked up): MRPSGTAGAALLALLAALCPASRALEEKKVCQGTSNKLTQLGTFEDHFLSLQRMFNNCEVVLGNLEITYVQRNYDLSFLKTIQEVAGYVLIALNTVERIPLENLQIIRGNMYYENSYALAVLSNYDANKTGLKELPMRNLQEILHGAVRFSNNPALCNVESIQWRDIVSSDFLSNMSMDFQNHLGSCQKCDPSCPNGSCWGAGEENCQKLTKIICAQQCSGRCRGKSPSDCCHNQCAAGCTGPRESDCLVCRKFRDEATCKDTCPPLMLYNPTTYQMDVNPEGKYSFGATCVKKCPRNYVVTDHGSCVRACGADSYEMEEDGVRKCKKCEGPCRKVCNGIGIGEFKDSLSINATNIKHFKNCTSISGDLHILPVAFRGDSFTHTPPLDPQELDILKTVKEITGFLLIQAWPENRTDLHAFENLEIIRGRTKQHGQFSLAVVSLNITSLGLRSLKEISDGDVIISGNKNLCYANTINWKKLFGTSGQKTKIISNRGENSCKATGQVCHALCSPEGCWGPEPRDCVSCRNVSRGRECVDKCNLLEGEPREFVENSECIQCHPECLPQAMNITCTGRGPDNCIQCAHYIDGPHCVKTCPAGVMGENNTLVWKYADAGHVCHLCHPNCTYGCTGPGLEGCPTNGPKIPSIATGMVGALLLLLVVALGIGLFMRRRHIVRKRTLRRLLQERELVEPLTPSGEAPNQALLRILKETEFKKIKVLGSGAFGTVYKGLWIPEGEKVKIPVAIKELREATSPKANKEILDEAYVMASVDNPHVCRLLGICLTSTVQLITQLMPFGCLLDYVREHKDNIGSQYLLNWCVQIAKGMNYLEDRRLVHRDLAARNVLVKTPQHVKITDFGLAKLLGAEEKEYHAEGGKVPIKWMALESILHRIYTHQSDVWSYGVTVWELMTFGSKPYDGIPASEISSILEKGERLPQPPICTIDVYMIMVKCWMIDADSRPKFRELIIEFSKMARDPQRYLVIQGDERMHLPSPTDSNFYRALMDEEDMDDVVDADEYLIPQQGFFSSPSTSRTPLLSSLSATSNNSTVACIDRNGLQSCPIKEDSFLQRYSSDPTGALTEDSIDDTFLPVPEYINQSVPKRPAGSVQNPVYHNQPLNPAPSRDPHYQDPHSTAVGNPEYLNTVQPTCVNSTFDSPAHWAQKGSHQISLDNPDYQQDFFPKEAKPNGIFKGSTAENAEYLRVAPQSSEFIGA
# [8] = target: Follistatin-related protein 3 (Homo sapiens) (UniProt O95633); test: FSTL3 binders on small-molecule microarrays, primary screen, biochemical, small-molecule microarray, 635 nm fluorescence (AID 1105); settings: FSTL3 binding, higher = more signal;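 also: score merges emission near 667 nm and signal to noise per printed spot across three slides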
# Follistatin-related protein 3 (Homo sapiens), sequence (O95633 whole entry, looked up): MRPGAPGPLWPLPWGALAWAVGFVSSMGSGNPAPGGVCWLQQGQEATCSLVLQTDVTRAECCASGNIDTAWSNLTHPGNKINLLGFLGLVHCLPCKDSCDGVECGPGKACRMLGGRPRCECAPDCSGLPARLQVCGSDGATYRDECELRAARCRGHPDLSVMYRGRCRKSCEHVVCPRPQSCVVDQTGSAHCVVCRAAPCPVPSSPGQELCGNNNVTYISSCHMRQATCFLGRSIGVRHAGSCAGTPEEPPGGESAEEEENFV
# [9] = target: Dickkopf-related protein 1 (Homo sapiens) (UniProt O94907); test: DKK1 binders on small-molecule microarrays, primary screen, biochemical, small-molecule microarray, 635 nm fluorescence scan (AID 1106); settings: DKK1 binding, higher = more signal;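 also: score merges emission near 667 nm with signal to noise over three replicate slides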
# Dickkopf-related protein 1 (Homo sapiens), sequence (O94907 whole entry, looked up): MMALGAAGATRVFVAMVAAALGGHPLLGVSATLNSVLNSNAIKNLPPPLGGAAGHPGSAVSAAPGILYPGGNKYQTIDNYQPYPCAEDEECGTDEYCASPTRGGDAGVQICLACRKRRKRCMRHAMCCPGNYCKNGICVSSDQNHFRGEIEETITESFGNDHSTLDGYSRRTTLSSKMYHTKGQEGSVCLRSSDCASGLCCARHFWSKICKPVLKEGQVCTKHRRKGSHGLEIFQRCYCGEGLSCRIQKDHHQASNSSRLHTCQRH
# [10] = test system: Inhibin beta A chain (activin A); test: INHBA (activin A) binders on microarrays, primary screen, biochemical, small-molecule microarray, 635 nm fluorescence scan (AID 1107); settings: small-molecule microarray binding, higher = more signal;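 also: mouse activin A protein probed at 4.33 µg/mL on printed slides; score merges bound-protein fluorescence near 667 nm with spot signal-to-noise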
# [11] = test system: Human papillomavirus type 1a protein E7 (residues 44-93); test: HPV1a E7 fragment binders on microarrays, primary screen, biochemical, small-molecule microarray, residues 44-93, 635 nm fluorescence (AID 1108); settings: small-molecule microarray binding, fluorescence 635 nm; higher = more signal;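 also: E7 fragment applied at 1 µg/mL in TBST for 1 h at 4 C; score combines spot fluorescence with its signal to noise ratio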
# [12] = modulators of HCV replicon luciferase signal, primary screen, HCV replication inhibitor project, Huh7 cells, luciferase reporter (AID 1109); settings: 48 h, higher = more signal;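 also: huh7 hepatoma cells harbouring a luciferase neomycin HCV replicon reporter; luciferase luminescence as measure of HCV replicon replication; test concentration not given here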
# [13] = target: Left-right determination factor 2 (Homo sapiens) (UniProt O00292); test: LEFTY2 binders on small-molecule microarrays, primary screen, biochemical, small-molecule microarray, 635 nm fluorescence scan (AID 1110); settings: LEFTY2 binding, higher = more signal
# Left-right determination factor 2 (Homo sapiens), sequence (O00292 whole entry, looked up): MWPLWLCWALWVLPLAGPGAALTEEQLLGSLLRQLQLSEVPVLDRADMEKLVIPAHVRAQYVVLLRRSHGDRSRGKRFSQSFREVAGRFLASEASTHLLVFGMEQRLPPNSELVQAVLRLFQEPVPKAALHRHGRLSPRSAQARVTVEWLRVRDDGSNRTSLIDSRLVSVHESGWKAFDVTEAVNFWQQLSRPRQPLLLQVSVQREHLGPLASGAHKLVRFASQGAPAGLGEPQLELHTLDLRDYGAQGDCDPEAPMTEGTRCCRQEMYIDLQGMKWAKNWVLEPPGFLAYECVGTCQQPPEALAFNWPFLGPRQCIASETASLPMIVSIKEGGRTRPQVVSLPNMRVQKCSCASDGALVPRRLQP
# [14] = target: Calmodulin-1 (Homo sapiens) (UniProt P0DP23); test: CALM1 binders on microarrays, EGTA buffer, profiling panel, biochemical, small-molecule microarray, Cy5-labelled CALM1 (AID 1111); settings: Cy5-CALM1 binding fluorescence, higher = more signal;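 also: labelled calmodulin applied in Tris saline Tween buffer holding calcium plus EGTA and DTT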
# [15] = target: Calmodulin-1 (Homo sapiens) (UniProt P0DP23); test: calcium-bound CALM1 binders on microarrays, profiling panel, artefact control for SMM control-protein annotation, biochemical, small-molecule microarray, Cy5-labelled CALM1, plus calcium (AID 1112); settings: Cy5-CALM1 binding fluorescence, higher = more signal;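 also: score merges spot fluorescence with signal to noise from triplicate slides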
# [16] = small-molecule microarray binders of probe aWnt5a, primary screen, biochemical, biotinylated probe, 635/667 nm fluorescence (AID 1113); settings: higher = more signal;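 also: score merges 667 nm fluorescence intensity with signal-to-noise per printed feature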
# [17] = small-molecule microarray binders of probe aShh, primary screen, biochemical, biotinylated probe, 635/667 nm fluorescence (AID 1114); settings: higher = more signal;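 also: probe is biotin-labelled aShh protein from a stem cell growth factor screen; measures binding of labelled protein to compounds printed on the slide; score merges feature fluorescence at 667 nm with signal-to-noise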
# [18] = small-molecule microarray binders of probe aNog, primary screen, biochemical, biotinylated probe, 635/667 nm fluorescence (AID 1115); settings: higher = more signal;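 also: probe is biotinylated aNog protein used at 0.15 µg/mL for 1 h at 4 C; z-score combines 667 nm fluorescence of each spot with its signal to noise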
# [19] = target: Torsin-1A-interacting protein 1 (Homo sapiens) (UniProt Q5JTV8); test: LAP1 binders from COS7 cell lysate, primary screen, small-molecule microarray, 635/667 nm fluorescence (AID 1116); settings: COS7-hLAP1 lysate binding, 635 nm fluorescence, higher = more signal
# Torsin-1A-interacting protein 1 (Homo sapiens), sequence (Q5JTV8 whole entry, looked up): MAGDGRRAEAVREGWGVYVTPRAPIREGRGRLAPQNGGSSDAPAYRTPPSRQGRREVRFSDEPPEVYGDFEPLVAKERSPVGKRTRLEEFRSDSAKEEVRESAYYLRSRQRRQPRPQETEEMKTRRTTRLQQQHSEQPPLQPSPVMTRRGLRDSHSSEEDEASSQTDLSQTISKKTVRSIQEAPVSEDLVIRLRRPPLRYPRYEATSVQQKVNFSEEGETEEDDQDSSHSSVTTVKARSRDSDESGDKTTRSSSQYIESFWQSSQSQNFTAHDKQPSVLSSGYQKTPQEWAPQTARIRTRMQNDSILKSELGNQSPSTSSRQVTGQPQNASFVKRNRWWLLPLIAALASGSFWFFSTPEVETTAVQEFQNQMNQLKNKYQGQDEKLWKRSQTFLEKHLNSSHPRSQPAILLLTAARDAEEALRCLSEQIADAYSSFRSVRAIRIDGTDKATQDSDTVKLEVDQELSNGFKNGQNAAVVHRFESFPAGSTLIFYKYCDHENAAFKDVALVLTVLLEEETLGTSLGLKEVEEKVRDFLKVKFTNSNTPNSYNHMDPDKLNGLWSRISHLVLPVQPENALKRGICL
# [20] = target: Alpha-bungarotoxin (Bungarus multicinctus) (UniProt P60615); test: alpha-bungarotoxin binders on microarray, profiling panel, artefact control for SMM control protein annotation, biochemical, small-molecule microarray, Alexa647 label, 635/667 nm fluorescence (AID 1117); settings: alpha-BTX-A647 binding fluorescence, higher = more signal
# Alpha-bungarotoxin (Bungarus multicinctus), sequence (P60615 whole entry, looked up): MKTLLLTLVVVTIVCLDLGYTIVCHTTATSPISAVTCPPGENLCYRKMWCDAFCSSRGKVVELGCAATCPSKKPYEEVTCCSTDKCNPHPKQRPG
SMILES,composite z-score [1],composite z-score [2],composite z-score [3],z-score [4],composite z-score [5],composite z-score [6],composite z-score [7],composite z-score [8],composite z-score [9],composite z-score [10],composite z-score [11],z-score [12],composite z-score [13],composite z-score [14],composite z-score [15],composite z-score [16],composite z-score [17],composite z-score [18],composite z-score [19],composite z-score [20]
COc1cccc(C)c1NC(=O)O[C@H]1[C@H](OC(=O)Nc2ccccc2)[C@H](OC(=O)Nc2ccccc2)[C@@H](OC)O[C@@H]1CO,1.1,0.245,0.708,0.419 (inactive),0.96,0.0861,-0.0372,0.367,-0.294,0.179,1.3,-2.96,-0.183,1.81,0.645,0.0775,0.775,-0.236,0.0722,1.3
CC(C)=CCCC(C)=CC(O)C1C=CC2C(=O)N(c3ccccc3)C(=O)C2N1Nc1ccc([N+](=O)[O-])cc1 (stereo not given),1.29,-0.0499,0.77,0.644 (inactive),0.74,1.34,0.0387,0.996,-0.4,0.387,1.42,-0.135,-0.183,1.78,0.512,-0.0194,0.0952,1.71,1.08,0.972
CCOC(=O)C[C@H]1[C@H](OC(=O)c2ccccc2-c2ccccc2)[C@@H](NC(=O)c2ccccc2)c2cc(OCCCO)ccc2N1C(=O)Cc1ccc(OC)cc1,0.0521,-0.0327,0.0247,-0.269 (inactive),0.0268,-0.519,-0.104,-0.183,-0.0633,0.264,-0.12,-1.31,-0.0713,-0.026,-0.641,-0.107,-0.289,-0.0877,0.593,0.66
C[N+](C)(C)CCCC[C@@H]1NC(=O)[C@@H]2C[C@H](C(=O)NCCCCCNC(=O)CS)[C@H](c3cccc(OCCO)c3)N2C1=O,1.71,-0.14,-0.149,0.241 (inactive),0.545,0.23,0.0868,-0.19,0.585,-0.003,0.911,-0.193,0.0926,-0.0534,0.581,-0.0478,0.151,0.0197,-0.034,0.568
COc1cc2c(cc1OC)CN(C(=O)[C@@H]1[C@H]3C(=O)O[C@H](c4ccccc4)[C@H](c4ccccc4)N3[C@H](c3ccc(OCCO)cc3)[C@@]13C(=O)Nc1ccc(C#CCCO)cc13)CC2,1.18,-0.0226,0.772,-0.921 (inactive),1.28,1.27,0.714,1.23,0.646,0.638,1.44,-1.53,1.01,1.73,1.01,0.265,0.391,1.8,1.33,1.36
Cc1cc(C)c(C(O)C2C=CC3C(=O)N(c4ccccc4)C(=O)C3N2Nc2ccc([N+](=O)[O-])cc2)c(C)c1 (stereo not given),1.55,0.74,0.911,0.311 (inactive),0.693,1.3,0.326,1.45,0.275,0.471,1.44,0.49,0.38,1.84,0.469,-0.131,0.0328,1.21,1.29,2.19
CC(C)NC(=O)[C@@H]1c2ccccc2C(=O)N(Cc2cc(C(F)(F)F)cc(C(F)(F)F)c2)[C@H]1c1ccc(CO)cc1,0.46,0.178,0.226,0.0833 (inactive),0.312,0.811,-0.0125,0.504,0.307,0.325,0.376,-0.153,0.147,0.876,0.221,-0.176,-0.0793,0.735,0.724,0.594
CN(C)CCCN1C(=O)[C@@]2(Cc3ccccc31)c1ccccc1C(=O)N(Cc1ccccc1)[C@H]2c1ccc(CO)cc1,0.74,-0.152,0.113,-0.773 (inactive),-0.622,0.54,-0.306,0.408,0.0366,0.799,0.118,-1.2,-0.0359,0.505,-0.258,-0.252,-0.289,-0.288,-0.123,0.648
COCCOC(=O)N1C(=O)[C@@]2(c3cc(C#CCCO)ccc31)[C@H](C(=O)NC[C@H](O)c1ccccc1)[C@H]1C(=O)O[C@H](c3ccccc3)[C@H](c3ccccc3)N1[C@@H]2c1ccccc1OCCO,0.506,0.437,0.426,-0.183 (inactive),1.32,1.33,0.938,1.41,1.06,0.95,1.43,-1.31,0.966,0.362,-0.354,0.287,0.323,1.36,1.12,0.784
O=C1N(Cc2ccccc2)c2ccccc2[C@H]2OC(c3ccc(OCCCO)cc3)=N[C@@]12CCS(=O)(=O)c1ccccc1,0.703,-0.0921,0.584,0.212 (inactive),1.06,1.31,0.385,1.23,0.379,0.808,1.46,-2.22,0.479,1.76,-0.465,0.0317,0.435,0.347,0.557,0.977
C=CCC(OC(C)=O)[C@@H]1[C@@H](N(Cc2ccc(-c3ccccc3)cc2)C(=O)Cc2ccc(OC)cc2)c2cc(OCCCO)ccc2N1C(=O)c1ccc(-c2ccccc2)cc1 (stereo not given in full),-0.0063,0.073,0.31,-0.757 (inactive),-0.0097,-0.15,-0.332,-0.0062,-0.18,1.22,-0.354,0.257,0.265,0.36,0.807,-0.0718,-0.229,-0.174,0.609,0.544
